In PubChem BioAssay (EPA / NIEHS):
Where a structure was tested more than once in an assay, its records may differ in their call. Calls of active or inactive are those of the source. Rule for the calls: active = hit-call score of the fitted dose curve at least 0.9, where 1 is the maximum; inactive = score below 0.9.

Legend:
[1] = ATG_E_Box_CIS: Attagene CIS-FACTORIAL HepG2 Assay for human Enhancer Box (E-box) (AID 2282936); conditions: HepG2 E-box cis-reporter transcription, actives raise or lower the signal
Outline: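 Endogenous transcription factor activity was sensed in human HepG2 liver cells through transfected cis-promoter reporter units. After 24 h of dosing, total RNA was reverse-transcribed and reporter cDNA resolved by capillary electrophoresis.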

[2] = ATG_M_61_CIS: Attagene CIS-FACTORIAL HepG2 Assay for M61 Transcription Factor (Internal Marker) (AID 2282937); conditions: HepG2 Attagene CIS-FACTORIAL M61 internal marker reporter; actives raise or lower the signal
Outline: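 Human liver HepG2, transient MRTU transfection (cis promoter elements), 24 h compound. Total RNA → oligo(dT) RT → PCR → FAM label → HpaI → CE. Internal background marker; bidirectional fitting, DMSO = baseline.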

[3] = ATG_EGR_CIS: Attagene CIS-FACTORIAL HepG2 Assay for human Early Growth Response 1 (EGR1) (AID 2282938); conditions: HepG2 Attagene CIS-FACTORIAL EGR reporter mRNA; actives raise or lower the signal
Outline: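 Transient transfection of human HepG2 with multiple cis-regulated reporter units, chemical exposure 24 h, total RNA isolated. Reverse transcription, PCR, fluorescent labelling and capillary electrophoresis quantify reporter transcripts; activity fitted bidirectionally against DMSO.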

[4] = ATG_M_19_CIS: Attagene CIS-FACTORIAL HepG2 Assay for M19 Transcription Factor (Internal Marker) (AID 2282939); conditions: HepG2 Attagene CIS-FACTORIAL M19 internal marker reporter; actives raise or lower the signal
Outline: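 Internal marker readout, fitted in both directions against DMSO, from HepG2 cells carrying transfected cis-element reporter constructs; RT-PCR and capillary electrophoresis of reporter mRNA after 24 h exposure.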

[5] = ATG_Ets_CIS: Attagene CIS-FACTORIAL HepG2 Assay for human Erythroblast Transformation Specific (ETS) (AID 2282941); conditions: HepG2 ETS cis-reporter transcription, actives raise or lower the signal
Outline: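 Multiplexed reporter transcript profiling: HepG2, 24 h treatment, total RNA to cDNA, PCR, 6-FAM labelling, HpaI cut, capillary electrophoresis. Gain- or loss-of-signal fitted against DMSO.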

[6] = biological target: Hepatocyte nuclear factor 3-beta (Homo sapiens) (UniProt Q9Y261); assay: ATG_FoxA2_CIS: Attagene CIS-FACTORIAL HepG2 Assay for human Forkhead box A2 (FOXA2) (AID 2282942); conditions: HepG2 cis-reporter transcription factor activity, 24 h; actives raise or lower the signal
Chain of Hepatocyte nuclear factor 3-beta (Homo sapiens) (Q9Y261 whole entry, looked up): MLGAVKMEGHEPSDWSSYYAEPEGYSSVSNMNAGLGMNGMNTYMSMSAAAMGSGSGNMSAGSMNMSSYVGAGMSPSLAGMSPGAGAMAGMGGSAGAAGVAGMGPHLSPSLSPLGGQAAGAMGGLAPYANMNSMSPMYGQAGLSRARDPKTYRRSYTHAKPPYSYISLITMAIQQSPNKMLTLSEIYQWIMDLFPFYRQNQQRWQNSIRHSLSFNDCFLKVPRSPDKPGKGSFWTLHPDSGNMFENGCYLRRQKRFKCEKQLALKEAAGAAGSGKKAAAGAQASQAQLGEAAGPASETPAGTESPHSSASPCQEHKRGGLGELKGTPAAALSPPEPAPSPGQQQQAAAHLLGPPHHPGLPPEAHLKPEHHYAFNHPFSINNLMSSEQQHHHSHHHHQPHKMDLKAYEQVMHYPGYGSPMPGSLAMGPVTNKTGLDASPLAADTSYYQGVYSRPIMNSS
Outline: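 Transient MRTU transfection of HepG2 liver cells; 24 h treatment; total RNA → oligo(dT) RT → PCR → FAM primer extension → HpaI cut → CE. Bidirectional fit vs DMSO.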

[7] = ATG_FoxO_CIS: Attagene CIS-FACTORIAL HepG2 Assay for human Forkhead box O (FoxO) (AID 2282943); conditions: HepG2 Attagene cis-reporter, FoxO element, mRNA; actives raise or lower the signal
Outline: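 Values reflect reporter mRNA induction or loss in HepG2 cells 24 h post-dosing, fitted bidirectionally with DMSO as negative control and baseline. Detection used RT-PCR and fluorescence capillary electrophoresis.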

[8] = ATG_GATA_CIS: Attagene CIS-FACTORIAL HepG2 Assay for human GATA Binding Protein (AID 2282944); conditions: HepG2 GATA cis-element reporter, Attagene multiplex mRNA; actives raise or lower the signal
Outline: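 Reporter transcripts from a GATA cis-regulated unit, among multiplexed reporters in transfected HepG2 cells, were measured by RT-PCR with capillary electrophoresis after 24 h dosing. Induction or loss scored relative to DMSO.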

[9] = ATG_GLI_CIS: Attagene CIS-FACTORIAL HepG2 Assay for human Zinc Finger Protein GLI1 (AID 2282945); conditions: HepG2, Attagene cis-factorial reporter mRNA, GLI element; actives raise or lower the signal
Outline: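 HepG2 cells transiently transfected with cis-promoter multiplexed reporter units report endogenous transcription factor activity. After 24 h chemical exposure, reporter mRNA was quantified by RT-PCR, 6-FAM labelling, HpaI digestion and capillary electrophoresis, with bidirectional fitting against DMSO.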

[10] = ATG_GRE_CIS: Attagene CIS-FACTORIAL HepG2 Assay for human Glucocorticoid Response Elements (GRE) (AID 2282947); conditions: HepG2 GRE cis-reporter, Attagene multiplex mRNA; actives raise or lower the signal
Outline: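 Cells (HepG2) bearing transfected cis-promoter reporter transcription units were treated with chemical for 24 hours. Reporter mRNA was measured via RT-PCR with capillary electrophoresis, and activity was fitted in both directions relative to DMSO.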

[11] = ATG_ISRE_CIS: Attagene CIS-FACTORIAL HepG2 Assay for human Interferon Regulatory Factor 1 (IRF1) binding to an Interferon-Stimulated Response Element (ISRE) (AID 2282948); conditions: HepG2 ISRE cis-reporter (Attagene), mRNA transcription readout; actives raise or lower the signal
Outline: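 Signal reflects induction or loss of ISRE-linked reporter mRNA in transiently transfected HepG2 cells after a 24 h treatment, detected by fluorescent RT-PCR fragments on capillary electrophoresis and normalised to DMSO.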

[12] = ATG_M_32_CIS: Attagene CIS-FACTORIAL HepG2 Assay for M32 Transcription Factor (Internal Marker) (AID 2282949); conditions: HepG2 Attagene cis-factorial M32 reporter, mRNA; actives raise or lower the signal;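 note: background control marker of the multiplexed CIS panel rather than a real target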
Outline: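 HepG2 transfectants (cis-regulated reporter transcription units) dosed 24 h. Reporter mRNA by RT-PCR plus CE, analysed as gain or loss relative to DMSO.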

[13] = ATG_M_06_CIS: Attagene CIS-FACTORIAL HepG2 Assay for M06 Transcription Factor (Internal Marker) (AID 2282950); conditions: HepG2 Attagene CIS-FACTORIAL M06 internal marker reporter; actives raise or lower the signal
Outline: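 Serves as a background control readout. Transfected HepG2 exposed to compounds for 24 h, then reporter transcripts quantified by fluorescent RT-PCR and capillary electrophoresis. Both directions fitted against DMSO baseline.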

[14] = biological target: Hypoxia-inducible factor 1-alpha (Homo sapiens) (UniProt Q16665); assay: ATG_HIF1a_CIS: Attagene CIS-FACTORIAL HepG2 Assay for human Hypoxia Inducible Factor 1 (HIF1A) (AID 2282951); conditions: HepG2 Attagene cis-factorial HIF1a reporter transcription; actives raise or lower the signal
Chain of Hypoxia-inducible factor 1-alpha (Homo sapiens) (Q16665 whole entry, looked up, the tested form may be a part): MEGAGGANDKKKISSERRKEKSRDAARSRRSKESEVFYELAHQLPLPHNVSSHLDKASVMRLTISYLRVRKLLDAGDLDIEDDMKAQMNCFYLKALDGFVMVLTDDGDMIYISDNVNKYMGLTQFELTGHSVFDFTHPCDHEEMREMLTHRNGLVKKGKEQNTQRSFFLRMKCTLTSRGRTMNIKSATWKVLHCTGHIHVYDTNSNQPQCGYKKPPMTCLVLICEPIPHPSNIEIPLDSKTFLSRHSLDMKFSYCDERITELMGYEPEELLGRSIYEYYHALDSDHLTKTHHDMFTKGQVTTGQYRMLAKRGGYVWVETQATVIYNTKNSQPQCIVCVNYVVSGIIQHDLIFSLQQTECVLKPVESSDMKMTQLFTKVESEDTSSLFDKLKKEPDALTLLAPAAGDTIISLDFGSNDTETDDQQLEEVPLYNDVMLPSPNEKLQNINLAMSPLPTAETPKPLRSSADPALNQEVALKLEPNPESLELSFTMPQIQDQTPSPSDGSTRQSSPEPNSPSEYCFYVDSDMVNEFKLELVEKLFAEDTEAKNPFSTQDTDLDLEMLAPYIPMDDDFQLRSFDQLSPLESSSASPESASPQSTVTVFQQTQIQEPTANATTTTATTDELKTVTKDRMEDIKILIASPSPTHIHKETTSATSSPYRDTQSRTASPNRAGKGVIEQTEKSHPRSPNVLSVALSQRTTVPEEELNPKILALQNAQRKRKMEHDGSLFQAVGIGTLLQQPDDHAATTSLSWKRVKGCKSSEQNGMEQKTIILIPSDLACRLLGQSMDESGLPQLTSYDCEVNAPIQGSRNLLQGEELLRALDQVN
Outline: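 Transient MRTU transfection of human HepG2 liver cells, 24 h compound treatment, then total RNA isolation, oligo(dT) reverse transcription, PCR amplification, fluorescent labelling and capillary electrophoresis of reporter fragments. Gain or loss relative to DMSO.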

[15] = biological target: Hepatocyte nuclear factor 6 (Homo sapiens) (UniProt Q9UBC0); assay: ATG_HNF6_CIS: Attagene CIS-FACTORIAL HepG2 Assay for human Hepatocyte Nuclear Factor 6 (HNF6) (AID 2282952); conditions: HepG2 Attagene cis-factorial HNF6 reporter transcription; actives raise or lower the signal
Chain of Hepatocyte nuclear factor 6 (Homo sapiens) (Q9UBC0 whole entry, looked up): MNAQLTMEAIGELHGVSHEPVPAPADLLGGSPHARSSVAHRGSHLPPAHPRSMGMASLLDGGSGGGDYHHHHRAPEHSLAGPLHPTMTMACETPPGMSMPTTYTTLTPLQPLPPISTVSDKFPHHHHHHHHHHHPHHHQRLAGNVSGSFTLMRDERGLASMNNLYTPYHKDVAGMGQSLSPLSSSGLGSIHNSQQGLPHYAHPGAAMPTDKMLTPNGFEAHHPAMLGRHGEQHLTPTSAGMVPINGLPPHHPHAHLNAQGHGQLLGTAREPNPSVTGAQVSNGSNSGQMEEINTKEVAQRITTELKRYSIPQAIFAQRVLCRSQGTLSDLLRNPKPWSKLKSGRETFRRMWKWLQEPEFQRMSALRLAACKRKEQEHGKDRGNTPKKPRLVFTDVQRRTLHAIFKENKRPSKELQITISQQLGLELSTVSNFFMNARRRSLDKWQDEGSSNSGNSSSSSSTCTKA
Outline: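 Endogenous transcription factor activity in human HepG2 liver cells was captured through cis-regulated reporter constructs. After 24 h treatment, reporter mRNA was measured by RT-PCR with capillary electrophoresis, and activity was fitted in both directions relative to DMSO.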

[16] = biological target: Heat shock factor protein 1 (Homo sapiens) (UniProt Q00613); assay: ATG_HSE_CIS: Attagene CIS-FACTORIAL HepG2 Assay for human Heat Shock Transcription Factor 1 (HSE) (AID 2282953); conditions: HepG2 HSE cis-reporter, Attagene RNA transcription; actives raise or lower the signal
Chain of Heat shock factor protein 1 (Homo sapiens) (Q00613 whole entry, looked up): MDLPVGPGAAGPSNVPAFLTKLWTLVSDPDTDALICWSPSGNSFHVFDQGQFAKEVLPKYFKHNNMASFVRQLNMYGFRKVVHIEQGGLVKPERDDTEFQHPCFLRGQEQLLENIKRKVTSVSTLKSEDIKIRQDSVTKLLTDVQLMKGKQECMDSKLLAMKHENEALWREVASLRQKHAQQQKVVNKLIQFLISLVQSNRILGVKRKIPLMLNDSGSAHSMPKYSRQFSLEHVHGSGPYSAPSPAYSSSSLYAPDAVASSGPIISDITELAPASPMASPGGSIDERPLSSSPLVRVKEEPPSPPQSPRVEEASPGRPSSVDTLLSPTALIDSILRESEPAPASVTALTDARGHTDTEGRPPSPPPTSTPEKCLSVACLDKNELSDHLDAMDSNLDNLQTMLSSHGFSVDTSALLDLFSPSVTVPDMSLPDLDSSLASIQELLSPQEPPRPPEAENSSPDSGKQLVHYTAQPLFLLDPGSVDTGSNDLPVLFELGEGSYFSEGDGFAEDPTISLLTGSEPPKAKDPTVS
Outline: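 Endogenous transcription factor activity in transiently transfected HepG2, read as reporter mRNA by RT-PCR with fluorescent capillary electrophoresis after 24 h. Gain or loss of signal fitted versus DMSO baseline.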

[17] = ATG_MRE_CIS: Attagene CIS-FACTORIAL HepG2 Assay for human Metal Responsive Element (MRE) (AID 2282954); conditions: HepG2 MRE cis-reporter transcription, Attagene multiplex; actives raise or lower the signal
Outline: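 Cells were transfected with cis-promoter reporter transcription units, then dosed for 24 h. RNA was reverse-transcribed, amplified, fluorescently labelled and resolved by capillary electrophoresis, and activity was fitted in both directions relative to DMSO.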

[18] = biological target: Bile acid receptor (Homo sapiens) (UniProt Q96RI1); assay: ATG_IR1_CIS: Attagene CIS-FACTORIAL HepG2 Assay for human Nuclear Receptor Subfamily 1 Group H Member 4 (NR1H4), IR1 submotif (AID 2282946); conditions: IR1 reporter transcription, actives raise or lower the signal
Chain of Bile acid receptor (Homo sapiens) (Q96RI1 whole entry, looked up): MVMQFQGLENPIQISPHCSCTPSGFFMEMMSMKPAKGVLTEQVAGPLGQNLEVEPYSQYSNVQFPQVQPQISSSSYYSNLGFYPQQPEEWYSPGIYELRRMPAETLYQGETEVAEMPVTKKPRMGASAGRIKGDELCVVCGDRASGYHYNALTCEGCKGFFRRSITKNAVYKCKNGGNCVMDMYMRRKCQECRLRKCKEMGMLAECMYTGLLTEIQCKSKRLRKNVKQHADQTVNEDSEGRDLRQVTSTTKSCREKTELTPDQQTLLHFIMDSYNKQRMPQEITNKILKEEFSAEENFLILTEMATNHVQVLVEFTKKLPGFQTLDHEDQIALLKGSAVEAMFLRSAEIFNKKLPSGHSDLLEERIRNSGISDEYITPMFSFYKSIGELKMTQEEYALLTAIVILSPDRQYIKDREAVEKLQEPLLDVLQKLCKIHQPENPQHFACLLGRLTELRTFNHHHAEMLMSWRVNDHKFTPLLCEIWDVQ
Outline: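 Readout: reporter transcript levels by RT-PCR with fluorescent capillary electrophoresis, from HepG2 cells transiently transfected with multiplexed cis-regulated reporters and dosed 24 h. Gain- or loss-of-signal fitted versus DMSO negative control.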

[19] = ATG_PBREM_CIS: Attagene CIS-FACTORIAL HepG2 Assay for human Phenobarbital-responsive Enhancer Module (PBREM) (AID 2282955); conditions: HepG2 PBREM cis-reporter, Attagene multiplexed transcription; actives raise or lower the signal
Outline: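 Endogenous transcription factors in human liver HepG2 cells drive a PBREM cis-element reporter, whose transcript level after 24 h treatment is quantified by RT-PCR with capillary electrophoresis; activity fitted in both directions against DMSO.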

Measured: AC50

ClC1=C(Cl)[C@]2(Cl)[C@@H]3[C@H]4C[C@H]([C@@H]5O[C@H]45)[C@@H]3[C@@]1(Cl)C2(Cl)Cl
not listed: [18] | [19]
inactive: all other assays above

Cc1cccc([N+](=O)[O-])c1
not listed: [11] | [14] | [19]
inactive: all other assays above

ClC1=C(Cl)[C@]2(Cl)[C@@H]3[C@@H](Cl)[C@H]4O[C@H]4[C@@H]3C1(Cl)C2(Cl)Cl
active: [1] 53 µM | [3] 54.9 µM | [4] 179 µM | [8] 162 µM | [16] 85.5 µM | [17] 100 µM
not listed: [11] | [18]
inactive: all other assays above

Clc1ccc(C(Cl)(Cl)Cl)cc1
not listed: [11] | [19]
inactive: all other assays above

CC(C)(O)C(=O)Nc1ccc([N+](=O)[O-])c(C(F)(F)F)c1
active: [16] 77 µM
inactive: [1] | [2] | [3] | [4] | [5] | [6] | [7] | [8] | [9] | [11] | [12] | [13] | [14] | [15] | [16] | [17] | [19]

Nc1ccc(-c2ccc(N)cc2)cc1
not listed: [11] | [14] | [18]
inactive: all other assays above

OCC(O)CO
not listed: [11] | [19]
inactive: all other assays above

c1ccc(-c2ccccc2)cc1
active: [11] 110 µM
not listed: [14] | [19]
inactive: all other assays above

COc1ccc(O)c(C(C)(C)C)c1
active: [3] 100 µM | [5] 111 µM | [17] 148 µM | [19] 25.7 µM
not listed: [14]
inactive: all other assays above
